PubChem BioAssay
Where “and” joins values, the source holds several entries; their conditions need not be identical. Equal entries are not always repeated. Calls of active or inactive are those of the source.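 How the source made its calls, unless noted: active means normalized viability below 100% at a tested concentration; inactive means the rest.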

Columns and labels:
[1] = sensitizers of A549 cells to miR-34 induction, primary screen, imaging, A549 dox-inducible miR-34, nuclei and caspase counts (AID 1347080;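 active means compounds whose cell count with miR-34 switched on is under 0.7 times the count with it off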); details: A549 miR-34 inducible, Hoechst nuclei count, 48 h
[2] = survival rescue of mitochondrial mutant cells in low glucose, primary screen, MELAS cybrids, Rieske KO mouse fibroblasts, CellTiter-Glo (AID 1508586;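 active means mean z-score across replicates of 1.96 or higher in either the MELAS or the Rieske mutant cell line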;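 further: z relative to plate mean and SD of compound and empty wells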)
[3] = ovarian cancer cell viability with rucaparib, profiling panel, oncology-focused library, rucaparib conditional (AID 1508598); details: patient-derived ovarian cancer cells, CellTiter-Glo viability, 144 h, stronger effect = lower value
[4] = LFS_MB_P medulloblastoma growth inhibition, cell-based, chromothripsis tumors, cisplatin or BGB combos (AID 1671449; in the data active means inhibition above about 80%;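 further: cells exposed for 96 hours; 0% = vehicle DMSO and 100% = killing by high DMSO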); details: LFS_MB_P medulloblastoma cells
[5] = HDN33 neuroblastoma growth inhibition, cell-based, chromothripsis tumors, cisplatin or BGB combos (AID 1671450; in the data active means inhibition above about 80%;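 further: cells exposed to compound for four days; 0% = vehicle DMSO and 100% = cell killing by high DMSO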); details: HDN33 neuroblastoma cells, stronger effect = higher value
[6] = ICB984 medulloblastoma cell growth inhibition, synergistic combos for chromothripsis tumors, cisplatin or BGB combos (AID 1671451; call rule not given here;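 further: cells exposed for 96 hours before readout; 0% = vehicle DMSO and 100% = killing by high DMSO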); details: ICB984 medulloblastoma cells, drug combinations, stronger effect = higher value
[7] = LFS_MB_1R medulloblastoma cell growth inhibition, synergistic combos for chromothripsis tumors, cisplatin or BGB combos (AID 1671452; in the data active means inhibition above about 80%;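 further: cells exposed for 96 hours before readout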); details: LFS_MB_1R medulloblastoma cells, stronger effect = higher value
[8] = HTB85 osteosarcoma cell growth inhibition, synergistic combos for chromothripsis tumors, BGB or cisplatin IC20 combos (AID 1671453; in the data active means inhibition above about 80%;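 further: cells exposed for 96 hours before readout; 0% = vehicle DMSO and 100% = high DMSO killing control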); details: HTB85 osteosarcoma cells, drug combinations, stronger effect = higher value
[9] = CRL2098 osteosarcoma cell growth inhibition, synergistic combos for chromothripsis tumors, BGB or cisplatin IC20 combos (AID 1671454; in the data active means inhibition above about 80%;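 further: cells exposed for 96 h before readout; 0% = vehicle DMSO and 100% = killing by high DMSO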); details: CRL2098 osteosarcoma cells, drug combinations, stronger effect = higher value
[10] = HD-MB03 medulloblastoma cell growth inhibition, synergistic combos for chromothripsis tumors, BGB or cisplatin IC20 combos (AID 1671455; in the data active means inhibition above about 83%;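 further: 0% = vehicle DMSO and 100% = high DMSO as cytotoxic control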); details: HD-MB03 medulloblastoma cells, stronger effect = higher value
[11] = UWB1.289 ovarian carcinoma cell growth inhibition, synergistic combos for chromothripsis tumors, BGB or cisplatin combos (AID 1671456; in the data active means inhibition above about 80%;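 further: cells exposed to compound for four days; 0% = vehicle DMSO and 100% = killing by high DMSO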); details: UWB1.289 ovarian carcinoma cells, stronger effect = higher value
[12] = LFS_MB_2R medulloblastoma cell growth inhibition, synergistic combos for chromothripsis tumors, cisplatin combos (AID 1671457; in the data active means inhibition above about 80%;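 further: cells exposed to compound for four days before readout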); details: LFS_MB_2R medulloblastoma cells, stronger effect = higher value
[13] = MDA-MB-436 breast carcinoma cell growth inhibition, synergistic combos for chromothripsis tumors, BGB or cisplatin combos (AID 1671458; call rule not given here;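 further: cells exposed for 96 hours; 0% = vehicle DMSO and 100% = killing by high DMSO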); details: MDA-MB-436 breast carcinoma growth inhibition, drug combinations, stronger effect = higher value
[14] = UWB1.289_BRCA1 ovarian cancer growth, cell-based, BGB or cisplatin combinations (AID 1671459; in the data active means inhibition above about 80%); details: UWB1.289 BRCA1 ovarian carcinoma, drug combinations, stronger effect = higher value
[15] = growth inhibition of BT084 medulloblastoma cells, cell-based, ICGC_MB145, cisplatin and BGB IC40 combos (AID 1671461; in the data active means inhibition above about 80%;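 further: cells exposed to drugs for 96 hours; 0% = vehicle DMSO and 100% = high DMSO full killing control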); details: drug combinations, stronger effect = higher value
[16] = growth inhibition of RCMB18 medulloblastoma cells, cell-based, cisplatin and BGB IC40 combos (AID 1671462; in the data active means inhibition above about 80%;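 further: cells exposed to compound for four days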); details: stronger effect = higher value
[17] = growth inhibition of CRL1545 osteosarcoma cells, cell-based, cisplatin and BGB IC20 combos (AID 1671464; in the data active means inhibition above about 80%;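 further: cells exposed to compound for 96 hours before readout; 0% = vehicle DMSO and 100% = high DMSO killing control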); details: stronger effect = higher value
[18] = measured here: combination with BGB IC40, at 0.05 µM
[19] = measured here: with BGB IC20 combination, at 0.5 µM
[20] = measured here: with cisplatin IC20 combination, at 0.5 µM
[21] = measured here: combination with cisplatin, at 0.5 µM
[22] = measured here: combination with cisplatin, at 5 µM

CCOC(=O)NCCCC(=O)NCCc1ccccc1
fold change ([1]; stronger effect = lower value, cell number ratio, induced over uninduced): 0.978 (inactive) | fold change ([1]; measured here: relative caspase fold change +Dox/-Dox): 0.408 | cell count ([1]; measured here: total cells with miR-34 induction, stronger effect = lower value): 8950 | cell count ([1]; measured here: total cells without miR-34 induction): 9150 | z-score ([2]; MELAS cybrid survival, CellTiter-Glo 48 h, stronger effect = higher value): -0.307 (inactive) | z-score ([2]; Rieske KO mouse fibroblast survival, CellTiter-Glo 72 h): 0.919 | viability ([3]; at 0.000305 µM, OCI-C5x cells, with rucaparib 10 µM, 100% = cells with rucaparib alone): 123% (inactive) | viability ([3]; at 0.000305 µM, OCI-C5x cells, without rucaparib): 98.5% (active) | viability ([3]; at 0.000305 µM, OCI-P5x cells, with rucaparib 20 µM, 100% = cells with rucaparib alone): 93.8% (active) | viability ([3]; at 0.000305 µM, OCI-P5x cells, without rucaparib): 94.2% (active) | viability ([3]; at 0.00122 µM, OCI-C5x cells, with rucaparib 10 µM, 100% = cells with rucaparib alone): 108% (inactive) | viability ([3]; at 0.00122 µM, OCI-C5x cells, without rucaparib): 102% (inactive) | viability ([3]; at 0.00122 µM, OCI-P5x cells, with rucaparib 20 µM, 100% = cells with rucaparib alone): 95.3% (active) | viability ([3]; at 0.00122 µM, OCI-P5x cells, without rucaparib): 93.4% (active) | viability ([3]; at 0.00488 µM, OCI-C5x cells, with rucaparib 10 µM, 100% = cells with rucaparib alone): 111% (inactive) | viability ([3]; at 0.00488 µM, OCI-C5x cells, without rucaparib): 110% (inactive) | viability ([3]; at 0.00488 µM, OCI-P5x cells, with rucaparib 20 µM, 100% = cells with rucaparib alone): 92.7% (active) | viability ([3]; at 0.00488 µM, OCI-P5x cells, without rucaparib): 96.6% (active) | viability ([3]; at 0.0195 µM, OCI-C5x cells, with rucaparib 10 µM, 100% = cells with rucaparib alone): 116% (inactive) | viability ([3]; at 0.0195 µM, OCI-C5x cells, without rucaparib): 115% (inactive) | viability ([3]; at 0.0195 µM, OCI-P5x cells, with rucaparib 20 µM, 100% = cells with rucaparib alone): 93.3% (active) | viability ([3]; at 0.0195 µM, OCI-P5x cells, without rucaparib): 94.2% (active) | viability ([3]; at 0.0781 µM, OCI-C5x cells, with rucaparib 10 µM, 100% = cells with rucaparib alone): 110% (inactive) | viability ([3]; at 0.0781 µM, OCI-C5x cells, without rucaparib): 108% (inactive) | viability ([3]; at 0.0781 µM, OCI-P5x cells, with rucaparib 20 µM, 100% = cells with rucaparib alone): 94.7% (active) | viability ([3]; at 0.0781 µM, OCI-P5x cells, without rucaparib): 99.6% (active) | viability ([3]; at 0.313 µM, OCI-C5x cells, with rucaparib 10 µM, 100% = cells with rucaparib alone): 117% (inactive) | viability ([3]; at 0.313 µM, OCI-C5x cells, without rucaparib): 106% (inactive) | viability ([3]; at 0.313 µM, OCI-P5x cells, with rucaparib 20 µM, 100% = cells with rucaparib alone): 88.9% (active) | viability ([3]; at 0.313 µM, OCI-P5x cells, without rucaparib): 104% (inactive) | viability ([3]; at 1.25 µM, OCI-C5x cells, with rucaparib 10 µM, 100% = cells with rucaparib alone): 118% (inactive) | viability ([3]; at 1.25 µM, OCI-C5x cells, without rucaparib): 111% (inactive) | viability ([3]; at 1.25 µM, OCI-P5x cells, with rucaparib 20 µM, 100% = cells with rucaparib alone): 89.5% (active) | viability ([3]; at 1.25 µM, OCI-P5x cells, without rucaparib): 99.1% (active) | viability ([3]; at 5 µM, OCI-C5x cells, with rucaparib 10 µM, 100% = cells with rucaparib alone): 116% (inactive) | viability ([3]; at 5 µM, OCI-C5x cells, without rucaparib): 109% (inactive) | viability ([3]; at 5 µM, OCI-P5x cells, with rucaparib 20 µM, 100% = cells with rucaparib alone): 83.3% (active) | viability ([3]; at 5 µM, OCI-P5x cells, without rucaparib): 89.3% (active) | inhibition ([4]; at 0.5 µM, stronger effect = higher value): -22.5% (inactive) and -16.6% (inactive) | inhibition ([4]; measured here: combination with BGB IC20, at 0.005 µM): -34.5% and -4.15% | inhibition ([4]; measured here: combination with BGB IC40, at 0.005 µM): 74.6% and -15.4% | inhibition [4, 18]: -17.3% and -8.02% | inhibition ([4]; measured here: combination with cisplatin, at 0.5 µM, stronger effect = higher value): -12.8% and -32.3% | inhibition ([4]; measured here: combination with cisplatin, at 5 µM, stronger effect = higher value): -34.9% and -31.3% | inhibition ([5]; BGB combo, at 5 µM): -65.3% and -26.9% | inhibition ([5]; at 0.5 µM): -38.5% (inactive) and -17.7% (inactive) | inhibition ([5]; cisplatin combo, at 5 µM): -63.5% and -31.2% | inhibition [5, 19]: -39.2% and -23.4% | inhibition [5, 20]: -28% and -17.7% | inhibition ([5]; single agent, at 5 µM): -54.8% and -22.1% | inhibition ([6]; BGB IC20 combo, at 0.005 µM): -37.9% and -8.12% | inhibition ([6]; BGB IC40 combo, at 0.005 µM): -29.1% and -31.3% | inhibition ([6]; BGB IC40 combo, at 0.05 µM): -30% and -50.9% | inhibition ([6]; at 0.5 µM): -27.9% (inactive) and -27.3% (inactive) | inhibition ([6]; cisplatin combo, at 0.05 µM): -36.7% and -56.9% | inhibition ([6]; cisplatin combo, at 0.5 µM): -28.4% and -31.6% | inhibition ([6]; cisplatin combo, at 5 µM): -21.8% and -22.7% | inhibition ([6]; measured here: 5 uM single agent, at 5 µM): -34% and -5.68% | inhibition ([7]; at 0.5 µM): -35.7% (inactive) and -30.1% (inactive) | inhibition [7, 18]: -32.7% and -26.4% | inhibition [7, 21]: -69.3% and -37.1% | inhibition [7, 22]: -41.3% and -32.8% | inhibition ([8]; at 0.5 µM): -20.7% (inactive) and -9.16% (inactive) | inhibition ([8]; measured here: with BGB IC20, at 0.5 µM): -7.26% and 6.66% | inhibition ([8]; measured here: with BGB IC20, at 5 µM): -10.7% and -19.1% | inhibition ([8]; measured here: with cisplatin IC20, at 0.5 µM): -27.1% and -24.2% | inhibition ([8]; measured here: with cisplatin IC20, at 5 µM): 18% and -25.8% | inhibition ([8]; single agent, at 5 µM): -17.5% and -2.77% | inhibition ([9]; at 0.5 µM): -89.4% (inactive) and -48.9% (inactive) | inhibition ([9]; measured here: combination with BGB at IC20, at 0.5 µM): -73.5% and 13.5% | inhibition ([9]; measured here: combination with cisplatin at IC20, at 0.5 µM): -117% and -69.6% | inhibition ([10]; at 0.5 µM): -22.5% (inactive) and -0.04% (inactive) | inhibition ([10]; measured here: combo with BGB at IC20, at 0.5 µM): -19.9% and -14.2% | inhibition ([10]; measured here: combo with cisplatin at IC20, at 0.5 µM): -31.5% and 17.9% | inhibition ([11]; at 0.5 µM): -19.7% (inactive) and -14.9% (inactive) | inhibition ([11]; measured here: inhibition with BGB combination, at 0.05 µM): -30.7% and -21.8% | inhibition ([11]; measured here: inhibition with cisplatin combination, at 0.05 µM): -28.1% and -20.9% | inhibition ([12]; at 0.5 µM): -12.3% (inactive) and -24.7% (inactive) | inhibition [12, 21]: -9.92% and -32% | inhibition [12, 22]: -15.4% and -22.8% | inhibition ([13]; at 0.5 µM): -30.7% (inactive) and -10.1% (inactive) | inhibition ([13]; measured here: BGB combination, at 0.5 µM): -24.7% and -2.6% | inhibition ([13]; measured here: BGB combination, at 5 µM): -6.13% and -14.1% | inhibition ([13]; measured here: cisplatin combination, at 0.5 µM): -47% and -19.2% | inhibition ([13]; measured here: cisplatin combination, at 5 µM): -39.2% and -16.3% | inhibition ([14]; BGB combination, concentration series, at 5 µM): -32.5% and 1.48% | inhibition ([14]; at 0.5 µM): -24.6% (inactive) and -10.6% (inactive) | inhibition ([14]; cisplatin combination, concentration series, at 5 µM): -5.77% and 15.9% | inhibition ([15]; at 0.5 µM): -9.48% (inactive) and -15.9% (inactive) | inhibition ([15]; cisplatin combination, at 0.5 µM): -0.569% and -16.9% | inhibition ([15]; cisplatin combination, at 5 µM): -138% and -1.29% | inhibition ([15]; measured here: BGB IC40 combination 0.05 uM, at 0.05 µM): -26.7% and -17.1% | inhibition ([15]; single agent, at 5 µM): -8.38% and 9.97% | inhibition ([16]; at 0.5 µM): -8.55% (inactive) and -27.8% (inactive) | inhibition ([16]; cisplatin combo, at 5 µM): 7.25% and -23.2% | inhibition ([16]; measured here: BGB IC40 combination, at 0.05 µM): -14% and -29.5% | inhibition [16, 21]: 4.17% and -12.7% | inhibition ([16]; single agent, at 5 µM): -2.65% and -61.4% | inhibition ([17]; at 0.5 µM): -24.2% (inactive) and -17.6% (inactive) | inhibition [17, 19]: -40% and -29.3% | inhibition [17, 20]: -18.2% and -11.8% | inhibition ([17]; single agent, at 0.05 µM): -24.2% and 17.5% | inhibition ([17]; single agent, at 5 µM): 9.21% and -20.7%
